Results published in PubChem BioAssay AID624330 (Southern Research Specialized Biocontainment Screening …, 2012).
Among all 340,000 compounds or so, about 2,100 (0.62%) were called active.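 How the source made its calls: active means first-screen hits whose inhibition reached a set limit at any dose in the follow-up dose series; inconclusive means inhibition above the set first-screen limit but never retested; inactive means the rest.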 Not all results are given here. Results with a measured potency or affinity are listed apart.

Target: Rac GTPase-activating protein 1 (Homo sapiens) (UniProt Q9H0H5)
Test: blockers of MgcRacGAP-driven Rac1 GTP hydrolysis – biochemical, ADP Hunter fluorescence, primary and confirmatory, confirmation (AID 624330);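 further: fluorescence reports GDP produced by GAP-driven GTP hydrolysis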
Conditions: MgcRacGAP-stimulated Rac1 GTP hydrolysis, at 30 µM, active compounds read high, GST-tagged Rac1 F28L mutant substrate

Chain of Rac GTPase-activating protein 1 (Homo sapiens) (Q9H0H5 whole entry, looked up): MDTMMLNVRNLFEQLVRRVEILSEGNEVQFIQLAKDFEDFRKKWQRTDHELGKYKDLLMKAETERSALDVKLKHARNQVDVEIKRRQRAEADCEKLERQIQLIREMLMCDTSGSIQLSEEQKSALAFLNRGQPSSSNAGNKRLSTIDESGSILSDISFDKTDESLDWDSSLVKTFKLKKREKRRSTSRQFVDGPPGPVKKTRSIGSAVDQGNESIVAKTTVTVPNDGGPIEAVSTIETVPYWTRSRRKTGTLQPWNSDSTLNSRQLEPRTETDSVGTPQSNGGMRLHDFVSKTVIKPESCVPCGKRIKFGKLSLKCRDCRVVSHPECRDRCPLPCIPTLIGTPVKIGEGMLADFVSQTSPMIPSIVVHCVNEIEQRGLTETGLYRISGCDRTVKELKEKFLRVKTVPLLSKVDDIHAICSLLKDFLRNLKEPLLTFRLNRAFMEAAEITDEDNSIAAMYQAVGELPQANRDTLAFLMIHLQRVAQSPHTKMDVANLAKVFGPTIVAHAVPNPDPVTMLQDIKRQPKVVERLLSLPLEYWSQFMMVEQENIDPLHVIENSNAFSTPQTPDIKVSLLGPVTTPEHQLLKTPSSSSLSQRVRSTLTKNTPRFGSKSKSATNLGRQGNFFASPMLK

inhibition, inactive:
O=c1c2ccccc2nnn1CSc1ccccc1F 8.16%, Cc1cccc(C(=O)NCC(=O)NC2CCC(C)CC2)c1 (configuration not stated) 3.71%, O=C(CSc1c2c(nc3ccccc13)CCC2)N1CCCC1 10.3%, Cc1ccn2cc(CCNC(=O)CC3CCCCC3)nc2c1 16%, O=C(c1cc(Cl)nc2ccccc12)N1CCCCC1 3.41%, CCN(CC)c1ccc(C(=O)NNC(=O)CCl)cc1 9.55%, CCN(CC)c1ccc(C(=O)Nc2cccc(F)c2)cc1 15.5%, Cc1ccc(-c2csc(NC(=O)c3ccccc3F)c2C(=O)O)cc1 5.32%, COc1cccc(COC(=O)c2cc(S(=O)(=O)N3CCCCC3)ccc2N2CCOCC2)c1OC -0.42%, COc1ccc(CCNCc2ccc(OCc3ccccc3)cc2)cc1 -1.52%, COc1ccc(CCNC(=O)C(=O)NCCCN2CCOCC2)cc1 0.98%, COc1ccc(CNS(=O)(=O)CCNCCc2ccccc2)cc1 6.36%, COc1ccc(CC(=O)NCCN2CCOCC2)cc1 -0.23%, O=C(Cc1ccc(F)cc1)NCCc1ccccc1 -3.3%, O=S(=O)(Cc1ccccc1)NCCc1ccc(F)cc1 -2.46%, O=C(c1ccc(Br)o1)N1CC=C(c2ccccc2)CC1 -9.29%, COCCCNC(=O)C1CCCN(S(C)(=O)=O)C1 (configuration not stated) 4.1%, N=c1c(S(=O)(=O)c2ccc(Br)cc2)cc2c(=O)n3ccccc3nc2n1C1CCCC1 3.79%, N#CCC(=O)Nn1c(=S)[nH]c2ccccc2c1=O 3.15%, CCSCCOC(=O)C1=C(C)NC(=O)NC1c1ccccc1 (configuration not stated) 2.5%, CCCCNC(=O)CNC(=S)N(Cc1cc(OC)c(OC)c(OC)c1)C1CCCC1 5.07%, COc1ccccc1N1CCN(CCCC(=O)c2ccc(F)cc2)CC1 8.13%, COc1ccc(C(=O)CN2CCN(c3ccc(F)cc3)CC2)cc1 11.7%, COc1ccccc1N1CCN(CCCCCCOc2ccc(F)cc2)CC1 7.05%, COc1ccccc1N1CCN(CCCCOc2ccc(F)cc2)CC1 4.56%, CCN(CC)S(=O)(=O)c1ccc(NC(=O)C(OC)c2ccccc2)cc1 (configuration not stated) 11.8%, C/C(=N\Nc1ccccn1)c1ccc(C#N)cc1 6.31%, Cc1nn(CC(=O)N2CCc3ccccc3C2)c(C)c1[N+](=O)[O-] 4.25%, Nc1ccc(-c2nc3ccccc3o2)cc1 4.77%, Nc1ccc(-c2nc3cc(N)ccc3o2)cc1 17.5%, COc1ccc(CC(=O)OCC(=O)NCc2ccc(Cl)cc2)cc1 -11.6%, COc1cccc(NC(=O)COC(=O)c2ccccc2C(=O)N2CCN(c3ccccc3)CC2)c1 -5.54%, Cc1ccccc1N(CC(=O)N1CCCC1)S(=O)(=O)c1ccc(Cl)cc1 5.47%, CCOc1ccc2nc(-c3ccccc3)nc(SCC(=O)Nc3ncc(C)s3)c2c1 -5.25%, O=C(COc1ccc2c3c(c(=O)oc2c1)CCC3)N1CCCC1 11.2%, CSc1ncccc1C(=O)NCC1CCCCC1 6.8%, CC(C)C(=O)Nc1ccc2c(c1)Cc1cc(NC(=O)C(C)C)ccc1-2 12.2%, COc1cc2c(cc1NC(=O)C(F)(F)F)-c1ccc(NC(=O)C(F)(F)F)cc1C2 4.33%, COc1cc(C(=O)N/N=C/c2ccc(OC(=O)c3ccccc3Cl)c(OC)c2)ccc1O 17.8%, COc1cccc(/C=N/NC(=O)CCc2ccccc2)c1 8.09%, CCOc1ccc(/C=N\NC(=O)CC(=O)NCCc2ccccc2)cc1 13%, COc1ccc(NC(=O)CCNC(=O)c2ccccc2Cl)cc1OC 9.17%, COc1ccc(/C=N/NC(=O)CCc2ccccc2)cc1O 26.6%, Cc1ccc(/C=N\NC(=O)CC(=O)NCCc2ccccc2)cc1 -1.99%, O=C(CNC(=O)C(c1ccccc1)c1ccccc1)N/N=C\c1cccc(O)c1 6.95%, COc1ccc(/C=N\NC(=O)CNC(=O)C(c2ccccc2)c2ccccc2)cc1[N+](=O)[O-] -25.7%, COCCN(C(=O)COC(=O)c1ccc(Br)o1)c1c(N)n(Cc2ccccc2)c(=O)[nH]c1=O 7.5%, O=c1[nH]c(CSc2ncccn2)nc2c1cnn2-c1ccccc1 9.39%, Fc1ccc(-n2cc(CNCCc3cccnc3)c(-c3ccccc3Cl)n2)cc1 5.92%, C=CC[C@@H](CC(=O)N(CCO)Cc1ccccc1)C(=O)N[C@H](COC(=O)[C@@H](CC=C)Cc1ccc(F)cc1)C(C)(C)C 4.96%, CC1(C)CC(=O)C(CC2C(=O)CC(C)(C)CC2=O)C(=O)C1 12.9%, COC(=O)c1cccnc1SCc1ccccc1 3.27%, CCOc1ncccc1C(=O)Nc1cccc(S(=O)(=O)N2CCOCC2)c1 3.19%, COC(=O)CCNC(=O)Cn1cnc2sc3c(c2c1=O)CCCC3 3.18%, CC1(C)CC(=O)N(Cc2ccccc2)C(=O)C1 2.51%, O=C(NCCc1ccc(F)cc1)C(=O)NCC1CCCN1S(=O)(=O)c1cccs1 (configuration not stated) -7.17%, COc1ccc(/C=N/NC(=O)CC(=O)NCCc2ccccc2)cc1OC 1.81%, COc1cc(/C=N/NC(=O)C(=O)NCc2ccco2)ccc1O 17.7%, COC(=O)c1ccc(/C=N\NC(=O)CC(=O)NCCc2ccccc2)cc1 0.63%, COc1ccc(/C=N/NC(=O)/C(=C/c2ccccc2)CCO)cc1 8.48%, CC(C(=O)Nc1ccc(S(=O)(=O)N2CCOCC2)cc1)N1CCN(c2ccccn2)CC1 (configuration not stated) -2.88%, CCc1cc(C(=O)OC)c(NC(=O)CC2NCCNC2=O)s1 (configuration not stated) 0.55%
